Test results from PubChem BioAssay.
Values joined by “and” are separate entries in the source; they are usually repeats but may differ in a detail not shown here. Equal entries are not always repeated. Active and inactive are the calls of the source.

Assays:
[1] = binders of probe aFSTL3 on microarray, primary screen, stem cell growth factor project, biochemical, small-molecule microarray, fluorescence 635/667 (AID 1064); conditions: higher = more signal;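 note: measures binding of the biotinylated anti-FSTL3 antibody to printed compounds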
[2] = binders from COS7 lysate, DM2A8 probe, primary screen, torsin A project, cell lysate, small-molecule microarray, fluorescence 635/667 (AID 1065); conditions: higher = more signal, COS7 lysate expressing mutant human TOR1A
[3] = binders of probe aFGF2 on microarray, primary screen, stem cell growth factor project, biochemical, small-molecule microarray, fluorescence 635/667 (AID 1067); conditions: higher = more signal;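 note: measures binding of biotinylated aFGF2 protein to printed compounds on slides; z-score merges feature fluorescence and signal-to-noise across triplicate slides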
[4] = binders of probe aFGF10 on microarray, primary screen, stem cell growth factor project, biochemical, small-molecule microarray, fluorescence 635/667 (AID 1071); conditions: higher = more signal;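 note: score merges 667 nm spot intensity and signal to noise from triplicate slides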
[5] = target: Neurogenic locus notch homolog protein 2 (Homo sapiens) (UniProt Q04721); experiment: Notch2 binders on small-molecule microarrays, primary screen, biochemical, small-molecule microarray, 635 nm fluorescence, stem cell growth factors (AID 1073); conditions: Notch2 binding, higher = more signal
[6] = target: Pro-neuregulin-1, membrane-bound isoform (Homo sapiens) (UniProt Q02297); experiment: NRG1 binders on small-molecule microarrays, primary screen, psychiatric disease protein project, biochemical, small-molecule microarray, fluorescence 635/667 (AID 1075); conditions: NRG1 binding, 635 nm fluorescence, higher = more signal;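 note: score combines 667 nm spot fluorescence with signal to noise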
[7] = system: Neuregulin-1 EGF-like domain; experiment: binders of neuregulin-1 EGF-like domain, primary screen, biochemical, small-molecule microarray, 635 nm fluorescence (AID 1081); conditions: small-molecule microarray binding, higher = more signal;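 note: binding of the protein to compounds printed on small-molecule microarray slides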
[8] = FRG1 promoter luciferase signal modulators, primary screen, FRG1 inhibition for FSHD, cell-based, C2C12 myotubes, firefly/Renilla luciferase, luminescence (AID 1084); conditions: higher = more signal, called active from +8 up or from −8 down
[9] = binders of probe aFST on microarray, primary screen, stem cell growth factor project, biochemical, small-molecule microarray, fluorescence 635/667 (AID 1086); conditions: higher = more signal;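 note: score merges 667 nm fluorescence with signal-to-noise of each printed compound spot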
[10] = binders of probe aHhip on microarray, primary screen, stem cell growth factor project, biochemical, small-molecule microarray, fluorescence 635/667 (AID 1087); conditions: higher = more signal;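 note: score merges spot fluorescence at 667nm with spot signal to noise ratio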
[11] = system: PRMT1 (protein arginine N-methyltransferase 1); experiment: PRMT1 binders on small-molecule microarrays, primary screen, biochemical, small-molecule microarray, 635 nm fluorescence (AID 1088); conditions: small-molecule microarray binding, higher = more signal;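 note: binding of Prmt1 protein to compounds spotted on small-molecule microarray slides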
[12] = yeast growth modulation, basal conditions, primary screen, YJM789 clinical isolate, OD600, 24 h (AID 1089);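 note: growth of clinical yeast isolate S. cerevisiae YJM 789 seeded 1000 cells per well; test concentration not given here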; conditions: S. cerevisiae YJM789 growth, higher = more signal, called active from +8 up or from −8 down
[13] = fission yeast growth modulation, primary screen, strain 972, OD600, 24 h, no modulator (AID 1090);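 note: basal condition with compound alone and no growth modifier present; test concentration not given here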; conditions: S. pombe 972 growth, higher = more signal, called active from +8 up or from −8 down
[14] = S. cerevisiae growth modulation with rapamycin, primary screen, strain BY4716, OD600, 96 h (AID 1091); conditions: higher = more signal, called active from +8 up or from −8 down; note: test concentration not given here
[15] = target: Torsin-1A-interacting protein 2 (Homo sapiens) (UniProt Q8NFQ8); experiment: LULL1 binders on small-molecule microarray, primary screen, cell lysate, human LULL1 lysate, 635/667 nm fluorescence (AID 1092); conditions: hLULL1 lysate binding, 635 nm fluorescence, higher = more signal;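 note: probe is lysate of COS7 cells overexpressing human LULL1; score merges per-feature 667 nm fluorescence with signal-to-noise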
[16] = E. coli growth modulation, two-sided OD650, primary screen, E. coli filamentation project, strain DRC41, 24 h (AID 1093); conditions: OD650, 24 h, higher = more signal, called active from +8 up or from −8 down;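 note: MC1000 strain lacking acrAB efflux and sulA so SOS filamentation is blocked; test concentration not given here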
[17] = small-molecule microarray binders of probe aLefty2, primary screen, biochemical, biotinylated probe, 635/667 nm fluorescence (AID 1094); conditions: higher = more signal;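 note: score merges spot fluorescence near 667 nm with spot signal-to-noise ratio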
[18] = system: Noggin (protein binding on small-molecule microarray); experiment: Noggin binders on small-molecule microarray, primary screen, biochemical, 635/667 nm fluorescence (AID 1095); conditions: 635 nm fluorescence, higher = more signal;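 note: score merges 667 nm feature fluorescence with signal to noise over triplicate slides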
[19] = target: Neurogenic locus notch homolog protein 3 (Homo sapiens) (UniProt Q9UM47); experiment: NOTCH3 binders on small-molecule microarray, primary screen, biochemical, 635/667 nm fluorescence (AID 1096); conditions: NOTCH3 binding, 635 nm fluorescence, higher = more signal
[20] = small-molecule microarray binders of probe aEGFR, primary screen, biochemical, biotinylated probe, 635/667 nm fluorescence (AID 1097); conditions: higher = more signal;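 note: probe is a biotinylated anti-EGFR antibody binding compounds printed on slides; score combines fluorescence near 667 nm and signal to noise of each spot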

Chain of Neurogenic locus notch homolog protein 3 (Homo sapiens) (Q9UM47 whole entry, looked up): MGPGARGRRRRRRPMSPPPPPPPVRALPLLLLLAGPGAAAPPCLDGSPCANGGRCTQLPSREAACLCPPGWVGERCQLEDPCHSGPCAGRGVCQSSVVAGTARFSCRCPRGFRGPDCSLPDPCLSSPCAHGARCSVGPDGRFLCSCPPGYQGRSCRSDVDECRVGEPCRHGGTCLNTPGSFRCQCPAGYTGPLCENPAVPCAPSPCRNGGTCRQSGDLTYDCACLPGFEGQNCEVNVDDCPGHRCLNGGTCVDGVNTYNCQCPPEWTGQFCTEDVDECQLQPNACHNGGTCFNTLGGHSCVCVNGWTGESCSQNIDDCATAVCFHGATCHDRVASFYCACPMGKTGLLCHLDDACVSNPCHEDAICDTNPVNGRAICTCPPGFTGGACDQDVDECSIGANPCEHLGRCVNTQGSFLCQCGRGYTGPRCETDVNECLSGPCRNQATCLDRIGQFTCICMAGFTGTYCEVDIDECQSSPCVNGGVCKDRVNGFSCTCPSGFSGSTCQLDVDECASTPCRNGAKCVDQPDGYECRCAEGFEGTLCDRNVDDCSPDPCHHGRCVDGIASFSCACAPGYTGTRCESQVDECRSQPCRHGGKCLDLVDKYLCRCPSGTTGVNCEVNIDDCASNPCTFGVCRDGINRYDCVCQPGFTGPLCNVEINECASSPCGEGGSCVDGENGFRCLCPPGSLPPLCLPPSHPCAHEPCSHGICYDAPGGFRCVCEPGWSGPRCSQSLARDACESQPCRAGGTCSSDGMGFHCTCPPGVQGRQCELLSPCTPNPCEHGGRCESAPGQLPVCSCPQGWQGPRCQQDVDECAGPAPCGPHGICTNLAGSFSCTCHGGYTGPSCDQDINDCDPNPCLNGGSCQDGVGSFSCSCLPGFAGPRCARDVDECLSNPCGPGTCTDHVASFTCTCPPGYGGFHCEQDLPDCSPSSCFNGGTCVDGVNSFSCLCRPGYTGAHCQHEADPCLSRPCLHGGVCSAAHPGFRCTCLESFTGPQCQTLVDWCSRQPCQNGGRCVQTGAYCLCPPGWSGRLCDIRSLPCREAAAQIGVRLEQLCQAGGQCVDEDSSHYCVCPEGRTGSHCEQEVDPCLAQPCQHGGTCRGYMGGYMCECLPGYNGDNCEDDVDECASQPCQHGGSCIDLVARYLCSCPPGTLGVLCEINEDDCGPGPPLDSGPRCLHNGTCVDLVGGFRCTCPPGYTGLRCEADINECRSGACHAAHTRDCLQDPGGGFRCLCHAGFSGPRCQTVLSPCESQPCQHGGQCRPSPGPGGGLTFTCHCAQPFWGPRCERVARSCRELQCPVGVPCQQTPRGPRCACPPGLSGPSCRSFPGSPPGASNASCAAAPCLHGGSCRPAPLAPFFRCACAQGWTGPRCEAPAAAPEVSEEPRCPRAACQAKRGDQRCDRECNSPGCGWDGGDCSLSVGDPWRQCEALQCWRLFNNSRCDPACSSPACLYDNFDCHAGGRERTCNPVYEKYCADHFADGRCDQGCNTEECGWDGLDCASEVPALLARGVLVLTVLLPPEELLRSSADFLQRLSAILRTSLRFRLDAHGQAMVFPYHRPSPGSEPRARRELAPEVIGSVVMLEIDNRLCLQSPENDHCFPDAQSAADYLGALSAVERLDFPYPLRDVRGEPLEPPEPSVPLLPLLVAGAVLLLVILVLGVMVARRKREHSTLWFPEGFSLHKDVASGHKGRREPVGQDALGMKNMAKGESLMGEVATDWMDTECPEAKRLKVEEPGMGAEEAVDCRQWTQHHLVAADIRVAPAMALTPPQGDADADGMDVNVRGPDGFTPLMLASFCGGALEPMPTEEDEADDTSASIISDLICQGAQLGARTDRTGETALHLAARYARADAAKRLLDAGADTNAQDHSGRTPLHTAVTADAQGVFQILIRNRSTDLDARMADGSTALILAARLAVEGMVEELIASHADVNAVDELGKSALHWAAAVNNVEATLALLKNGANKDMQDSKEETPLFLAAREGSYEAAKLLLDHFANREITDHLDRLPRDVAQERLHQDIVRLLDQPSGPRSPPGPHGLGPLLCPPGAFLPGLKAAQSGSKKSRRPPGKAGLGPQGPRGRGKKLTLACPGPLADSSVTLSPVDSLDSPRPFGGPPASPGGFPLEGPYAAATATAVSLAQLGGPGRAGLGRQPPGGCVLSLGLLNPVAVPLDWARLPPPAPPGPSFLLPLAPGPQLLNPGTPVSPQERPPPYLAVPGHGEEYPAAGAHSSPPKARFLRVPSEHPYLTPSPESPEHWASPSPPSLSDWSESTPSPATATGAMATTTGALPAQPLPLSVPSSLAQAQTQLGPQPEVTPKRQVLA
Chain of Torsin-1A-interacting protein 2 (Homo sapiens) (Q8NFQ8 whole entry, looked up): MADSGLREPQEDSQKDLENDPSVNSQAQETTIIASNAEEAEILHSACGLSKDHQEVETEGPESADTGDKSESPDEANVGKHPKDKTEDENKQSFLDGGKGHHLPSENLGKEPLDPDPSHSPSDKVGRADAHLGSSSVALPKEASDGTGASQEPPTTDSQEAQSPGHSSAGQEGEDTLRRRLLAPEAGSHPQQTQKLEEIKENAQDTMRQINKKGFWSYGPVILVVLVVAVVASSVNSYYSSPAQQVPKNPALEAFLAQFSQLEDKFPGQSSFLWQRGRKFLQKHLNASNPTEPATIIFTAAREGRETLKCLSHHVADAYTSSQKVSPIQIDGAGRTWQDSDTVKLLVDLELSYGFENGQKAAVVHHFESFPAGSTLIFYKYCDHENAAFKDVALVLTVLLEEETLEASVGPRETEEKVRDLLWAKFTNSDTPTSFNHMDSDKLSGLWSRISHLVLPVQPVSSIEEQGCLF
Chain of Pro-neuregulin-1, membrane-bound isoform (Homo sapiens) (Q02297 whole entry, looked up, the tested form may be a part, canonical isoform): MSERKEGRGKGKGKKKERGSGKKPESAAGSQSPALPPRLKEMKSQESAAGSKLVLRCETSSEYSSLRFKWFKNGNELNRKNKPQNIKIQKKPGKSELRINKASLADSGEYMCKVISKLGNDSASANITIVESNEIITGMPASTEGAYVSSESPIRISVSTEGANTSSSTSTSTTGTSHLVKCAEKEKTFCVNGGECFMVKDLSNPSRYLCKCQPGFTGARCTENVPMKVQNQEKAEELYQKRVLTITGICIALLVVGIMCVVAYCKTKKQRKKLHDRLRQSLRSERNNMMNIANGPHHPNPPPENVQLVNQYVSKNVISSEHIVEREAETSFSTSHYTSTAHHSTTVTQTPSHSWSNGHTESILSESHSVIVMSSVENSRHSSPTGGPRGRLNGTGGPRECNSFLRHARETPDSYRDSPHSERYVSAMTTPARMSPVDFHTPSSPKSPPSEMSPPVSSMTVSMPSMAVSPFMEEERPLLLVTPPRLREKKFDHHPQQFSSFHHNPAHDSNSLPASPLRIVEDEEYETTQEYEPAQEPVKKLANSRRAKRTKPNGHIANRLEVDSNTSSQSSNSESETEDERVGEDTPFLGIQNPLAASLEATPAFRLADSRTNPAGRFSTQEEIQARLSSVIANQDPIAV

Compound | composite z-score [1] | composite z-score [2] | composite z-score [3] | composite z-score [4] | composite z-score [5] | composite z-score [6] | composite z-score [7] | z-score [8] | composite z-score [9] | composite z-score [10] | composite z-score [11] | z-score [12] | z-score [13] | z-score [14] | composite z-score [15] | z-score [16] | composite z-score [17] | composite z-score [18] | composite z-score [19] | composite z-score [20]
CC[C@@H]1C(Sc2ccccc2)C(C(=O)O)[C@H](c2ccc(C)cc2)N1S(=O)(=O)c1ccc(C)cc1 (stereo not given in full) | 0.249 and -0.499 | 0.364 and -0.0981 | 0.0013 and 0.166 | 0.579 and 0.288 | 1.56 and 1.12 | 1.82 and 1.91 | 1.39 and 1.2 | -3.66 (inactive) and -3.89 (inactive) | 0.254 and 1.05 | -0.179 and -0.0994 | 1.25 and 1.49 | -0.768 (inactive) and -2.59 (inactive) | 0.796 (inactive) and -0.975 (inactive) | -0.451 (inactive) and -0.576 (inactive) | 2.66 and 3.19 | -0.889 (inactive) and -0.743 (inactive) | 0.149 and -0.0615 | -0.0727 and -0.216 | 1.11 and 1.07 | -0.0025 and -0.114
C=CCN(CCCCC)C(=O)C(c1cccs1)N(C(=O)/C=C\C(=O)O)c1c(Cl)cccc1CO (stereo not given) | 0.0175 and 0.264 | -0.764 and -0.654 | -0.21 and -0.122 | -1.57 and -1.12 | -2.35 and -1.74 | 1.12 and -0.954 | 0.683 and 0.526 | -0.383 (inactive) and 0.395 (inactive) | -0.655 and -1.1 | -0.128 and -0.323 | -0.399 and -0.874 | 0.0767 (inactive) and -0.389 (inactive) | -0.186 (inactive) and -0.149 (inactive) | -0.288 (inactive) and -0.446 (inactive) | 2.54 and 0.687 | -0.422 (inactive) and -0.448 (inactive) | 0.0503 and -0.151 | -2.9 and -1.86 | -0.864 and -1.23 | -0.348 and -0.216
C=CCN(CCCC)C(=O)C(c1cccs1)N(C(=O)/C=C\C(=O)O)c1ccc(CCO)cc1 (stereo not given) | 0.655 and 1.21 | 0.005 and 0.531 | -0.0493 and -0.166 | 0.115 and -1.62 | -1.83 and -2.34 | 0.863 and -0.409 | 0.867 and -0.0384 | 1.61 (inactive) and 1.37 (inactive) | -0.498 and -1.07 | -0.137 and -0.296 | -1.13 and -0.631 | -0.924 (inactive) and 0.0434 (inactive) | -0.13 (inactive) and -0.354 (inactive) | 0.161 (inactive) and 0.541 (inactive) | 0.413 and 0.484 | 0.0144 (inactive) and -0.312 (inactive) | 0.0113 and -0.145 | -2.58 and -3.71 | -1.26 and -0.946 | -0.315 and -0.346
C=CCN(C(=O)C1N(CCCCCCO)C(=O)C2C(C(=O)O)C3C=CC21O3)C(C)(C)C (stereo not given) | 0.619 and 0.997 | -1.01 and -1.12 | -0.159 and -0.313 | -1.58 and -1.55 | -1.01 and -1.71 | 1.07 and -0.354 | -0.192 and 0.886 | 3.01 (inactive) and 0.174 (inactive) | -0.492 and -1.5 | -0.169 and 0.0373 | -0.334 and -0.47 | -0.686 (inactive) and -0.559 (inactive) | -1.43 (inactive) and -0.867 (inactive) | -0.235 (inactive) and -0.724 (inactive) | -0.773 and 2.17 | 0.137 (inactive) and -0.31 (inactive) | -0.231 and -0.0217 | -2.53 and -1.64 | -0.763 and -1.42 | -0.253 and -0.375
C=CCN(CCCC)C(=O)C(c1cccs1)N(CCOCCO)C(=O)/C=C\C(=O)O (stereo not given) | 0.673 and -0.0069 | 0.878 and 0.902 | -0.208 and -0.23 | -1.36 and 0.428 | -1.8 and -0.746 | 1.34 and 0.823 | 0.903 and 0.941 | -1.65 (inactive) and -0.784 (inactive) | -0.496 and -0.114 | -0.134 and -0.236 | -1.08 and 0.596 | -1.98 (inactive) and -1.34 (inactive) | -0.745 (inactive) and -0.342 (inactive) | -0.604 (inactive) and -0.397 (inactive) | 0.657 and 2.51 | 1.02 (inactive) and 1.45 (inactive) | -0.145 and -0.139 | -1.73 and -0.798 | -0.852 and -0.503 | -0.236 and -0.148
CC(C)=NOC[C@@H](O)COCc1ccco1 | -0.0008 | 2.26 | -0.0924 | 0.0026 | -1.37 | 0.126 | -0.603 | 0.929 (inactive) | -0.549 | -0.0645 | -0.697 | 0.848 (inactive) | 0.174 (inactive) | 0.746 (inactive) | -0.151 | 0.358 (inactive) | -0.122 | 0.301 | -1.45 | -0.147
C=CCN(Cc1ccccc1)C(=O)C(c1cccs1)N(C(=O)/C=C\C(=O)O)c1c(Cl)cccc1CO (stereo not given) | 0.233 and 1.13 | -0.778 and -1.07 | -0.241 and -0.193 | -1.08 and -2.14 | -1.53 and -2.16 | -0.984 and -1.12 | 0.462 and -0.851 | -0.0406 (inactive) and 0.885 (inactive) | -1.91 and -1.01 | -0.549 and -0.38 | -0.716 and -1.9 | 0.506 (inactive) and -0.555 (inactive) | 0.172 (inactive) and 0.261 (inactive) | 0.23 (inactive) and -0.457 (inactive) | -1.36 and -0.736 | 2.07 (inactive) and -0.369 (inactive) | -0.128 and -0.121 | -2.28 and -3.61 | -1 and -1.49 | -0.252 and -0.359
C=CCN(C(=O)C(c1cccs1)N(C(=O)/C=C\C(=O)O)C(C)(C)CO)c1ccc(OC)cc1 (stereo not given) | 0.865 and 0.636 | -0.709 and 0.408 | -0.204 and -0.158 | -1.37 and -0.882 | -0.907 and -1.48 | 1.46 and 1.42 | 1.36 and 0.431 | -0.447 (inactive) and 1.44 (inactive) | -0.337 and -0.451 | -0.482 and -0.0645 | -0.771 and -0.469 | -2.87 (inactive) and -2.15 (inactive) | -2.09 (inactive) and -2.05 (inactive) | -2.57 (inactive) and -1.07 (inactive) | 2.03 and -0.628 | 3.5 (inactive) and 2.82 (inactive) | 0.388 and -0.0519 | -1.23 and -1.8 | -1.37 and -0.484 | -0.24 and -0.151
